Assay results: PubChem BioAssay (NCI)
The panel holds about 83,000 compounds, 20% with a hit somewhere; the sample as a whole holds those more often.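 Single-concentration screen, 48 h exposure, 96-well plates. Endpoint: percent growth. Below 10 = active.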 Values without a mark were called inactive. Calls of active or inactive are those of the source.

Key:
Assay in all cases: NCI-60 one-dose screen, 48 h (100 = growth as untreated, 0 = no growth, -100 = all killed)
Conditions in all cases: 10 µM unless noted
[1] = test system: EKVX NSCLC
[2] = test system: SN12C renal
[3] = test system: UO-31 renal
[4] = test system: TK-10 renal
[5] = test system: ACHN renal
[6] = test system: A498 renal
[7] = test system: CCRF-CEM leukemia
[8] = test system: MOLT-4 leukemia
[9] = test system: CAKI-1 renal

Compound | growth [1] | growth [2] | growth [3] | growth [4] | growth [5] | growth [6] | growth [7] | growth [8] | growth [9]
COc1cc(C2=NN(C=O)C(c3cccc(Nc4ccnc5cc(Cl)ccc45)c3)C2)cc(OC)c1OC (centres undefined) | 79.3% | 77.2% | 68.7% | 87.9% | 86.2% | 62.5% | 53.9% | 27.9% | –
O=C(Nc1nc2c(C(F)(F)F)cccc2s1)c1cc(Cl)ccc1O | 11.1% | -4.79% (active) | -10.9% (active) | 10.2% | 5.28% (active) | -36.9% (active) | 10.7% | -8.05% (active) | –
O=C(c1ccc(Cl)cc1)c1ccc(Cl)cc1 | 108% | 102% | 108% | 101% | 123% | 97.7% | 88.6% | 106% | 115%
COc1cc(C2CC(C3C(=O)N(C)C(=O)N(C)C3=O)=NN2C=O)cc(OC)c1OC (centres undefined) | 100% | 94% | 101% | 87.4% | 105% | 95.1% | 82.8% | 92.7% | –
CCCc1n(Cc2ccc3ccccc3c2)cc[n+]1Cc1ccc2ccccc2c1 | 21.1% | -3.87% (active) | 34.8% | -8.58% (active) | 42.3% | -3.35% (active) | 11.8% | -5.48% (active) | –
O=C(CSc1ncc(-c2ccccc2)n1-c1ccccc1)Nc1ccc(-c2nc3ccccc3s2)cc1 | 103% | 71.2% | 98.4% | 44.2% | 102% | 107% | 83.8% | 66.6% | 87.4%
O=C(/C=C/c1cccc(Nc2ccnc3cc(Cl)ccc23)c1)c1ccc(Cl)cc1 | 60.3% | 37.6% | 30.1% | 49% | 51.1% | 44.1% | 24.4% | 24.1% | –
CCOC(=O)CNC(=O)C1(NC(=O)CNC(=O)OCc2ccccc2)CCCC1 | 99.4% | 93.8% | 98.6% | 102% | 103% | 102% | 102% | 106% | 95.2%
CN(C)CCCN=c1cc2c(=O)n(CCCN(C)C)c(=O)c3c(NCCCN(C)C)cc4c(O)n(CCCN(C)C)c(=O)c1c4c3-2 | -18.4% (active) | 9.31% (active) | -26.6% (active) | 7.45% (active) | -41.6% (active) | -64.8% (active) | 10.8% | 25.1% | 4.58% (active)
COc1ccc2c3c(ccc2c1)C(=O)/C(=C\O)CC3 | 78.5% | 100% | 96.6% | 93.4% | 102% | – | 72.4% | 88.4% | 105%
COc1cccc(/C=N\NC(=O)c2ccncc2)c1O | 78.8% | 62.8% | 29% | 41.1% | 31.2% | – | 11% | 13.9% | 13.2%
O=C(Nc1nn2c(-c3cc(C(F)(F)F)cc(C(F)(F)F)c3)nnc2s1)C1CCCC1 | 21.7% | 11.6% | 8.94% (active) | -30.4% (active) | 8.22% (active) | -21.8% (active) | 13.8% | -10.2% (active) | 7.75% (active)
COc1cc(C(=O)/C=C/c2cccc(Nc3ccnc4cc(Cl)ccc34)c2)cc(OC)c1OC | 16.8% | -1.72% (active) | -87.9% (active) | -39.5% (active) | -68.7% (active) | 78.6% | 2.7% (active) | -6.64% (active) | –
CCOC(=O)c1sc(NC(=O)COc2cccc(/C=C3\Cc4ccc(Cl)cc4C3=O)c2)nc1C | 107% | 105% | -17.4% (active) | 145% | 110% | 133% | 114% | 105% | 84.6%
COc1ccc(Oc2ccccc2NC(=O)CNC(=O)c2cccc3ccccc23)cc1 | 46.3% [5 µM] | 46.7% [5 µM] | 42.4% [5 µM] | 47.6% [5 µM] | 40.3% [5 µM] | 7% [5 µM] (active) | 15.5% [5 µM] | 17.1% [5 µM] | –
CC(=O)[C@H]1CC[C@H]2[C@@H]3C[C@H](C)C4=CC(=O)CC[C@]4(C)[C@H]3C(=O)C[C@]12C | 114% | 94.5% | 87% | 104% | 95.8% | – | 104% | 92.3% | 94.8%
Cc1ccccc1NC(=O)NC(CC(N)=O)c1ccc2c(c1)nc(-c1cccc(Oc3ccc(C(C)(C)C)cc3)c1)n2CCCN1CCCCC1C (centres undefined) | 79.2% | 59.1% | 88.6% | 31.1% | 74.4% | 69.4% | 1.56% (active) | -10.6% (active) | 92.6%
O=c1[nH]c(N2CCC(Cc3ccccc3)CC2)nc2sc3c(c12)CCCC3 | 99.5% | 103% | 102% | 99% | 104% | 102% | 91.6% | 100% | –
O=C(/C=C/c1c(-c2ccccc2)[nH]c2ccccc12)S(=O)(=O)c1ccccc1 | 64.3% | 73.6% | 31% | 121% | 71.8% | 53.8% | 30.2% | 20.4% | 200%
NS(=O)(=O)N(c1cc(C(F)(F)F)cc(C(F)(F)F)c1)C1CCN(Cc2ccc(C(F)(F)F)cc2)CC1 | 16.2% | 55.1% | 64.6% | 67% | 69.5% | 28.2% | 23.6% | 20.3% | 66.2%
O=C(N/N=C/c1ccc(Cl)cc1Cl)c1ccccc1Nc1cccc(C(F)(F)F)c1 | -27.9% (active) | 53.3% | 25.7% | 106% | 35.9% | -7.44% (active) | 32.4% | 55.8% | 55.5%
CC(=O)N1N=C(c2ccc3c(c2)OCO3)CC1c1c(C)nn(-c2ccccc2)c1N(C)Cc1ccccc1 (centres undefined) | 72.9% | 72.9% | 51.9% | 80.9% | 81.3% | 67.4% | 69.5% | 41.9% | –
O=C(CNC(=O)c1cccc2ccccc12)Nc1ccccc1Oc1ccc(O)cc1 | 52.4% [5 µM] | 55% [5 µM] | 45.2% [5 µM] | 43.6% [5 µM] | 43.8% [5 µM] | 17.6% [5 µM] | 22.4% [5 µM] | 19.6% [5 µM] | –
COc1cc(-c2nnc(-c3nc(-c4cc(OC)c(OC)c(OC)c4)n4ccccc34)o2)ccc1N | 8.84% (active) | 50.4% | 38.6% | – | 62.2% | 98.8% | 43% | 64.6% | 59.3%
OCCN1CCN(CCCN2c3ccccc3Sc3ccc(C(F)(F)F)cc32)CC1 | 47.2% | 43.6% | 32.5% | 4.29% (active) | – | 44.5% | 29.7% | -16% (active) | 25.7%
COc1cc(/C=C2\CN(S(=O)(=O)c3ccc(C)cc3)C/C(=C\c3cc(CN4CCOCC4)c(O)c(OC)c3)C2=O)cc(CN2CCOCC2)c1O | 11.6% | -19.3% (active) | -89.3% (active) | – | -82.4% (active) | 36.5% | 8.78% (active) | 4.35% (active) | 9.3% (active)
O=C(Nc1ccccc1S)c1ccccc1 | 94.6% | 95.2% | 91.8% | – | 104% | 86.5% | 106% | 82% | –
CCCCCCCCCCNCCSS(=O)(=O)O | 101% | 31.5% | 70.6% | – | 92.6% | 101% | 50.3% | 9.96% (active) | 98.8%
CCOc1nc(-c2ccco2)n2nc(-c3ccco3)cc2n1 | 95% | 104% | 91.1% | – | 95.5% | 83.5% | 102% | 114% | 95.9%
O=C1CSC(c2ccccc2Cl)N1c1nnc(Cn2nnc3ccccc32)o1 (centres undefined) | 75% | 87.4% | 66.3% | – | 83.6% | 50.2% | 85.6% | 73.4% | 40.6%
